Results reported in PubChem BioAssay AID518 (Sanford-Burnham Center for Chemical Genomics, 2006).
Among all 64,000 compounds or so, about 55 (0.09%) were called active. No rule for the calls is given here. The list is a sample of the results.

target: Alkaline phosphatase, tissue-nonspecific isozyme (Homo sapiens) (UniProt P05186); assay: human TNAP enzyme inhibitors, biochemical, luminescent (AID 518); settings: purified TNAP enzyme, luminescent substrate readout; at 20 µM; hits give high values;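 also: plate controls were vehicle for no effect and reference inhibitor for full effect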
Sequence (P05186 whole entry, looked up): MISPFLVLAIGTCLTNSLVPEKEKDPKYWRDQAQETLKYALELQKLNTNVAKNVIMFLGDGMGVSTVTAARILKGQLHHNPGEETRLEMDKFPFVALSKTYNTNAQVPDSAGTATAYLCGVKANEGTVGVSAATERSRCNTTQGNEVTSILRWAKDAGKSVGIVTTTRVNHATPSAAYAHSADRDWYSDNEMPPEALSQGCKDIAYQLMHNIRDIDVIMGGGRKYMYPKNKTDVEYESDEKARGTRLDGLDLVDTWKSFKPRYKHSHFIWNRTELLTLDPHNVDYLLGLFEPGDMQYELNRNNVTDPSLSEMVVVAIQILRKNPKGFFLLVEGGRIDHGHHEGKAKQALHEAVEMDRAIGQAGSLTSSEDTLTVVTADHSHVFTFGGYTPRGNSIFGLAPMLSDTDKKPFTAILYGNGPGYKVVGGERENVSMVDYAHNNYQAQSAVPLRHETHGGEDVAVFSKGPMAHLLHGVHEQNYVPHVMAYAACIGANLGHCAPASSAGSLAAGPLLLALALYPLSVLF

inhibition, inactive:
Cc1ccc(N(CC(=O)N2CCN(c3ccc(F)cc3)CC2)S(=O)(=O)c2c(C)nn(C)c2C)cc1 8.6%
O=C(c1ccc(Cl)cc1)N1CCC(c2nc(-c3cccs3)no2)CC1 13.1%
CCC(CC)C(=O)NCCNC(=O)C(CC)CC 10.5%
Cc1ccc(OCC(=O)N2CCN(C(=O)CCC3CCCC3)CC2)cc1 6.3%
Cc1cc2c(c(=O)n1CCN(C)C)C(c1ccccc1Br)C(C#N)=C(N)O2 (configuration not stated) 9.3%
COCCNC(=O)Nc1ccc2c(c1)N(C)C(=O)CS2 1.5%
O=C(c1cc2ccccn2n1)N1CCN(Cc2ccccc2)CC1 2.9%
Cc1onc(-c2ccccc2Cl)c1C(=O)Nc1ccc(-c2cn3cccnc3n2)cc1 4.9%
CCOC(=O)CN1CC23C=CC(O2)C(C(=O)O)C3C1=O (configuration not stated) 5.4%
O=C(CSc1nnc(-c2cccnc2)n1-c1ccccc1)Nc1ccccn1 2.6%
COc1ccc(OC)c(S(=O)(=O)NC2CCN(Cc3ccccc3)CC2)c1 6.7%
CC(C)(C)n1ncc2c(=O)n(CC(=O)N3CCCc4ccccc43)cnc21 4%
COc1ccc(-c2nnc(SCC(=O)N3CCOCC3)o2)cc1 3.7%
Cc1nn(Cc2ccccc2)c(C)c1CCC(=O)O 7.6%
N#Cc1ccccc1NC(=O)c1ccccc1OCC(=O)NCc1ccco1 7%
COC(=O)c1ccc(NC(=O)COc2ccc(S(=O)(=O)NC(C)C)cc2)cc1 -1.4%
O=C1CC(c2ccco2)Cc2nc(N3CCN(Cc4ccc5c(c4)OCO5)CC3)ncc21 (configuration not stated) 10.2%
Cc1noc(C)c1S(=O)(=O)N1CCC(C(=O)N(C)Cc2ccccc2)CC1 -0.3%
CN(Cc1ccccc1)Cc1c(F)cccc1F 5.6%
CN1C(=O)CS(=O)c2ccc(C(=O)NC3CC3)cc21 (configuration not stated) 10%
CCc1c(C)nc2ncnn2c1N1CCC(C(=O)NCc2cccc(OC)c2)CC1 13%
Cc1ccc(NC(=O)C2CCCN2S(=O)(=O)c2ccc3c(c2)CCC(=O)N3)cc1Cl (configuration not stated) 9%
N#Cc1cc(Sc2ccccn2)c(Sc2ccccn2)cc1C#N 10.6%
CC(=O)Nc1nc2ccccc2n1CCOc1ccccc1 4.8%
O=C(C1CCCN(S(=O)(=O)c2cccc3cccnc23)C1)N1CCN(c2ccc(F)cc2)CC1 (configuration not stated) 14.6%
O=c1c2ccccc2nc(SCc2nnc(-c3ccccc3)o2)n1-c1ccccc1 3.6%
O=C(O)c1ccc(S(=O)(=O)c2ccccc2)cc1 8.6%
CC(=O)C(Sc1nc(-c2ccco2)nc2c1c(=O)n(C)c(=O)n2C)C(=O)N(C)C (configuration not stated) 6%
COc1cccc(N2CCN(C3CC(=O)N(c4ccc(F)c(Cl)c4)C3=O)CC2)c1 (configuration not stated) 7.6%
O=C(c1ccc(-c2ccccc2)cc1)N1CCN(c2nc3ccccc3o2)CC1 -3.8%
COc1cc(/C=N/n2cnnc2)ccc1OCCOc1ccccc1 2.9%
COc1ccc(OCc2nc(C#N)c(N3CCN(c4ccc(OC)cc4)CC3)o2)cc1 16.1%
O=S(=O)(NCCc1cn2ccccc2n1)c1cccs1 1.2%
CC(=O)N1CCC(N(C(=O)Nc2ccc(C)c(C)c2)C2CCCC2)CC1 6.3%
CC1Cc2ccccc2N1C(=O)C1CCCN(S(=O)(=O)c2cccc3nsnc23)C1 (configuration not stated) 15.5%
O=C(CSCc1ccccc1)N1CCN(c2ccc(F)cc2)CC1 5.6%
CSc1nc2c(c(=O)[nH]c(=O)n2C)n1C/C=C(\C)Cl 11.8%
O=C(Cn1ncc2c1-c1ccccc1OC2)N1CCN(c2ccccn2)CC1 16.3%
Cn1c(SCC(=O)N2CCOCC2)nnc1-c1ccccc1 3.9%
CCOc1cccc(-c2nnc3sc(-c4cc(OC)c(OC)cc4OC)nn23)c1 8.9%
CC(NC(=O)C(c1ccccc1)c1ccccc1)C(=O)O (configuration not stated) 10%
CN(CC(=O)NCCC1=CCCCC1)S(=O)(=O)c1ccc2c(c1)CCC(=O)N2 6.5%
Cc1csc(NC(=O)CSc2nnc(-c3ccncc3)o2)n1 13.3%
Cc1ccc(-c2nc(CS(=O)(=O)CC(=O)N3CC(C)CC(C)C3)c(C)o2)cc1 (configuration not stated) 2.5%
CCC1(c2ccc(F)cc2)NC(=O)N(CC(=O)c2ccc[nH]2)C1=O (configuration not stated) 11.1%
Cc1ccc(-n2c(SCC(N)=O)nnc2-c2ccccn2)cc1 5.9%
Cc1nc(CN2CCN(C(=O)c3ccc(Br)cc3)CC2)cs1 8.9%
CC1(C)CC(=O)C2=C(C1)N(CC1CCCO1)C(=O)NC2(C(F)(F)F)C(F)(F)F (configuration not stated) 7.8%
COc1cc(/C=N/n2cnnc2)ccc1OCC(=O)N1CCOCC1 9.7%
Cc1cc(C(=O)CSc2nncs2)c(C)n1-c1c(C)n(C)n(-c2ccccc2)c1=O 6.8%
COc1ccc(NC(=O)CSc2nnc(Cc3cccn3C)n2CCc2ccccc2)cc1OC 21.5%
Cc1oc(CC(C)C)cc1C(=O)Nc1ccc(C(=O)O)cc1 -1.6%
C=CCn1c(COc2ccccc2)nnc1SCc1ccc(C#N)cc1 5%
O=C1C2CCCN2C(c2ccccc2)N1c1cccc(Cl)c1 (configuration not stated) 2.8%
COc1ccc(-c2ccc(-c3noc(-c4ccccc4C)n3)c(OC)n2)cc1 6.5%
CCCCn1c(Cl)nc2c1c(=O)n(C)c(=O)n2C 13.4%
CCOc1ccc(S(=O)(=O)Nc2nc3ccccc3nc2N2CCN(C)CC2)cc1 0.5%
O=C(c1cccnc1)N1CCN(C(=O)c2cccs2)CC1 4.7%
Cc1ccc(CC(=O)Nc2cccc(C)n2)cc1 6%
C=CCOC(=O)CCCC(=O)NC1CCCCC1 3.4%
CCOC(=O)C1Cc2cc3c(cc2C1=O)CC(C(=O)OCC)C3=O (configuration not stated) 8.4%
CN(c1cccc(NC(=O)c2ccccc2N(C)S(C)(=O)=O)c1)S(C)(=O)=O 14.3%
O=C(NCCCN1CCCC1)C1CCC(=O)N1C1CCCCC1 (configuration not stated) 7.6%
N#Cc1ccc(Sc2nc3ccccc3[nH]2)cc1C#N 0.3%
CC(C)Sc1nnc(NC(=O)C2CC2)s1 -0.5%
O=C(Nc1cccnc1)c1c(O)c2cccc3c2n(c1=O)CC3 5.4%
COc1ccc(CN2CCC(C(=O)N(C)CCc3ccc(OC)c(OC)c3)CC2)c(OC)c1 14%
O=C(NC1CCCCC1)c1ccc(Br)o1 9%
CC12CN3CC(C)(CN(C1)C3c1ccccc1Cl)C2O (configuration not stated) 3.8%
O=C(NCCc1csc(-c2ccccc2)n1)c1cccs1 9.4%
Cc1cc(NC(=O)c2cccc(S(=O)(=O)N3CCCCCC3)c2)n(-c2ccccn2)n1 -5.7%
CCOC(=O)C1CCN(C(=O)COC(=O)CCOc2ccc(C)cc2)CC1 7.4%
CCOc1ccc(C(=O)CN2CCN(S(=O)(=O)c3ccc(Cl)cc3)CC2)cc1 4.9%
COc1ccc(C(C)=O)cc1CSc1nnc(C)s1 7%
CC(=O)c1cccc(NC(=O)c2cccc(S(=O)(=O)N(C)C)c2)c1 6.3%
c1ccc2c(c1)CNc1ccccc1C2 5%
COc1ccc(-n2nnc3c(SCC(=O)NCc4ccco4)ncnc32)cc1 11.9%
COc1cccc(NC(=O)c2ccc3c(c2)N(CC(=O)N2CCCCC2)C(=O)C(C)(C)O3)c1 1.3%
COc1ccc(Nc2nc(N)nc(SCc3nnc(C)s3)n2)cc1 -0.5%
COc1ccccc1N1CCN(C(=O)CSc2nnc3n2C(C)(C)Cc2ccccc2-3)CC1 10.5%
CC1=C(c2ccc(Cl)cc2)[N+](=O)C(C)(C)N1[O-] 20.3%
Cc1ccc(C(C(=O)NC2CCCCC2)N(CC2CCCO2)C(=O)CNC(=O)c2ccco2)cc1 (configuration not stated) 2.7%
CC(OC(=O)CNC(=O)c1ccc2c(c1)OCO2)C(=O)NCCC1=CCCCC1 (configuration not stated) 8.9%
CN(C)c1ccc(C(C(=O)NC(C)(C)C)N(C(=O)c2csnn2)C2CC2)cc1 (configuration not stated) 6.8%
CC(c1nnc(SCC(=O)c2c(N)n(C)c(=O)n(C)c2=O)n1-c1ccc(Cl)cc1)N(C)C (configuration not stated) 2.8%
CC1CCCCN1CCNC(=O)C1CCN(S(=O)(=O)c2cccc3cccnc23)CC1 (configuration not stated) 9.7%
Cc1ccc(S(=O)c2ccc(C)cc2)cc1 4.1%
O=C(CC1CCCCC1)c1c(O)c2ccccc2oc1=O 5%
CCOC(=O)c1[nH]c(CSc2nnc(-c3ccncc3)n2CCOC)c(C(=O)OCC)c1C 10.1%
CC1CC=C2C(C#N)=C(N)C(C#N)(C#N)C(c3cccs3)C2C1 (configuration not stated) 8.9%
CCc1ccc(Nc2cc(=O)n(C3CCCCC3)c(=O)[nH]2)cc1 11.3%
COc1cccc(-c2cc(C(=O)NCc3ccc(Cl)cc3)no2)c1 8.1%
COc1ccc(S(=O)(=O)N2C3CCC2CC(NC(=O)C2CC2)C3)cc1 (configuration not stated) 2%
Nc1nc(CN2CCN(Cc3ccc4c(c3)OCO4)CC2)nc(Nc2ccccc2)n1 12.3%
CC1(C)NC(=O)N(CC(O)COc2ccc(N3C(=O)c4ccccc4C3=O)cc2)C1=O (configuration not stated) 8.6%
COc1ccc(N2C(=O)CSC2c2ccc3c(c2)OCO3)cc1 (configuration not stated) 13.6%
CC(C)NS(=O)(=O)c1ccc(OCC(N)=O)c(Cl)c1 9.1%
Cc1cccc(NC(=O)CC(C)(C)C)c1 8.8%
Cc1nc(CSc2nnc3scc(-c4ccccc4)n23)cs1 6.4%
CCCCCN=C(C)c1c(O)c2ccccc2oc1=O 7.3%
CNc1oc(Cc2ccccc2)nc1S(=O)(=O)c1ccccc1 9.1%
COC(=O)Nc1sc2c(c1C(N)=O)CCCCCC2 15.8%
